Phagocyt inh – inhibitors of macrophage phagocytosis, primary screen, imaging, J774A.1 cells, IgG beads | J774A.1 macrophage IgG-bead phagocytosis | 0.07% of 110,000 active | inhibition, % at 5 µM;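 active = inhibition above the mean of the plate negative controls plus 5 SD, cut at about 13% in these data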;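 also: phagocytic index as fraction of beads internalized from green versus red external bead signal; plate controls were DMSO negative control for no effect and cytochalasin-D positive control for full effect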
HUVEC tox IL1B – cytotoxicity in IL-1B stimulated HUVEC, primary screen, cytotoxicity control for IL-1B NFkB translocation project, imaging, Hoechst nuclear count, IL-1B stimulus; HUVEC cell count loss; cell count reduction, % at 2 µM; 0.41% of 94,000 active;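 active = cell count reduction more than 3 SD above the screen-wide mean, cut at about 70% in these data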;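 also: normalized per plate to untreated control cells as the no-loss baseline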
Pyk2 oligo antag – antagonists of Pyk2 self-association, primary screen, Q293 cells, FERM NanoBiT luminescence, HTS. Protein-tyrosine kinase 2-beta (Homo sapiens), Q14289. active compounds read low. z-score (the deposit names both 25 µM and 10 µM). 0.83% of 99,000 active. AID 1347419, 2020;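 active = Z-score of -3 or lower, scaled per plate to the spread of control and sample wells; inactive = z-score above -3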;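 also: negative z-score means lost luminescence so less FERM oligomerization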
IL1B NFkB pot – enhancers of NFkB p65 translocation in HUVEC – imaging, IL-1B stimulus, high-content imaging, primary screen. HUVEC IL-1B NFkB p65 nuclear translocation imaging. activation, % at 2 µM. 0.3% of 94,000 active;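 active = activation above 40%, about the mean plus 3 SD, also judged a hit on visual image review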;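 also: percent activation is computed from the nuclear over cytoplasmic p65 intensity ratio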
NFkB transloc inh – inhibitors of IL-1B driven NFkB p65 nuclear import, primary screen, imaging, HUVEC, IL-1B stimulus, high-content imaging; inhibition, % at 2 µM; 0.43% of 94,000 active; HUVEC IL-1B NFkB p65 nuclear translocation imaging;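 active = inhibition above about 30% together with a positive call from visual inspection of the well image, limit read from the data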;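 also: nuclear over cytoplasmic p65 intensity ratio measured by imaging; 0% = IL-1B stimulated DMSO wells and 100% = unstimulated DMSO wells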
* hit, by the source's call; · = not tested or not shown. This is a sample that favours compounds with a hit; in the whole collection about 1.4% have one here.

SMILES	Phagocyt inh	HUVEC tox IL1B	Pyk2 oligo antag	IL1B NFkB pot	NFkB transloc inh
COC(=O)c1ccc(NC(=O)c2sc3nc(-c4ccccc4)cn3c2C)cc1	4	1	-3.8*	-7	8
O=C(Nc1cccc(Cl)c1)N1CCN2C(=O)c3ccccc3C12c1ccccc1 (stereo not drawn)	·	9	-3.2*	-8	8
COc1ccc(/C=C(/NC(=O)c2cccs2)C(=O)N2CCOCC2)cc1OC	-6	·	·	·	·
O=C(c1ccc(Cl)s1)N1CCc2ccccc21	0	-26	-0.77	7	-7
CC(C)CNC(=S)Nc1ccccc1F	9	·	·	·	·
CCCNC(=S)Nc1ccc(Br)cc1	-3	92*	0.52	8	-8
Cc1ccc(NC(=O)Cn2cnc3sc(C(=O)NCc4ccco4)c(C)c3c2=O)cc1Cl	·	5	-3.3*	8	-8
O=C(COC(=O)c1cc([N+](=O)[O-])ccc1NCc1ccccc1)NCc1ccccc1Cl	-10	·	·	·	·
N#Cc1ccc(CNc2cnccn2)cc1	·	94*	0.62	1	-1
COC(=O)C1=C(C)N(c2ccc(S(N)(=O)=O)cc2)C(=O)C1	1	-4	0.7	-6	6
Cc1ccccc1N(C)S(=O)(=O)c1ccc2[nH]cc(C(=O)NCC3CCCO3)c(=O)c2c1 (stereo not drawn)	·	·	-3.2*	·	·
Cc1nc(-c2cccc(S(=O)(=O)N3CC(C)OC(C)C3)c2)cs1 (stereo not drawn)	-2	17	-1.4	5	-5
Cc1nnc(SCc2ccon2)n1-c1ccccc1	·	-7	-0.27	-1	1
CC(=O)c1cc(C(c2csc(C(C)=O)c2)c2csc(C(C)=O)c2)cs1	·	24	-0.72	4	-4
Cn1ncc(Br)c1C(=O)Nc1ccc(F)cc1F	·	88*	-0.39	-98	98*
CC(C)(C)n1cnc2cc(NS(=O)(=O)c3ccc(Br)cc3)ccc21	0	7	-0.68	16	-16
CC(C)CCN1C(=O)c2ccc(-c3nc4ccccc4c(=O)o3)cc2C1=O	·	-4	-3.3*	-1	1
Cc1ccccc1NC1=C/C(=N\S(=O)(=O)c2cccs2)c2ccccc2C1=O	0	-24	-4*	15	-15
COC(=O)C1CCN(C(=O)c2cc(OC)c(OC)c(OC)c2)CC1	-1	-40	0.54	10	-10
CCN1C(=O)C(CC(=O)NCc2ccc(Cl)cc2)N(CC)C1=O (stereo not drawn)	0	1	0.63	14	-14

Screens as filed in PubChem.
